Where “and” joins values, the source holds several entries; their conditions need not be identical. Identical values can stand only once. Out of some 5,500 compounds screened, about 2,000 (36%) were called active. Inconclusive results (about 18%) are left out. Cut-off read from the data, not from the text of the source: active = normalized growth mostly below about 0.91 (no sharp cut-off); inconclusive = no clear call, values can overlap the other calls; inactive = mostly above about 0.92. This is one part of the list.
Assay: chemical genetic growth profiling, strain panel (AID 1159580);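 note: tested at 20 µM; growth read once vehicle control cultures reached saturation at 30 °C; 1 = growth at the plate median or of vehicle wells; lower values mean less growth of the strain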
Conditions: S. cerevisiae deletion strains, growth OD

Measured: normalized growth

CCc1cccc2c3c([nH]c12)C(CC)(CC(=O)O)OCC3 (stereo not given)
inactive: locus YAL013W, strain DEP1, hits give low values 1.01 and 1.02 | locus YAL021C, strain ccr4, hits give low values 1.01 | locus YAL026C, strain drs2, hits give low values 0.983 | locus YAL030W, strain snc1, hits give low values 1 | locus YAL040C, strain CLN3, hits give low values 0.976 | locus YBL061C, strain skt5, hits give low values 0.979 | locus YBR009C, strain hhf1, hits give low values 1 | locus YBR021W, strain FUR4, hits give low values 1.01 | locus YBR023C, strain chs3, hits give low values 0.968 | locus YBR171W, strain sec66, hits give low values 0.959 | locus YBR229C, strain ROT2, hits give low values 1.01 | locus YBR231C, strain swc5, hits give low values 0.989 | locus YBR279W, strain paf1, hits give low values 0.987 | locus YCL011C, strain gbp2, hits give low values 1 | locus YCL016C, strain dcc1, hits give low values 1 | locus YCL029C, strain bik1, hits give low values 1.01 | locus YCL061C, strain MRC1 (second series), hits give low values 0.995 | locus YCL069W, strain vba3, hits give low values 0.976 | locus YCR088W, strain abp1, hits give low values 0.983 | locus YDL005C, strain med2, hits give low values 0.971 | locus YDL035C, strain GPR1, hits give low values 1 | locus YDL040C, strain nat1, hits give low values 0.976 | locus YDL074C, strain BRE1, hits give low values 1.02 | locus YDL101C, strain DUN1, hits give low values 1.02 | locus YDL134C, strain PPH21, hits give low values 1.01 | locus YDL185W, strain tfp1, hits give low values 1.01 | locus YDL192W, strain arf1, hits give low values 1.01 | locus YDR001C, strain nth1, hits give low values 0.966 | locus YDR069C, strain doa4, hits give low values 0.976 | locus YDR101C, strain arx1, hits give low values 1 | locus YDR137W, strain rgp1, hits give low values 0.964 | locus YDR150W, strain NUM1, hits give low values 1 and 0.999 | locus YDR159W, strain sac3, hits give low values 0.976 | locus YDR162C, strain NBP2, hits give low values 1.01 | locus YDR195W, strain ref2 0.896 | locus YDR297W, strain sur2, hits give low values 0.985 | locus YDR318W, strain mcm21, hits give low values 1.02 | locus YDR334W, strain swr1, hits give low values 0.951 | locus YDR335W, strain msn5, hits give low values 0.968 | locus YDR363W, strain ESC2, hits give low values 1.05 | locus YDR388W, hits give low values 1.01 | locus YDR392W, strain spt3, hits give low values 1.03 | locus YDR502C, strain sam2, hits give low values 0.986 | locus YEL003W, strain gim4, hits give low values 0.964 | locus YEL037C, strain rad23, hits give low values 0.968 | locus YEL061C, strain CIN8 (second series), hits give low values 0.965 | locus YEL061C, strain CIN8, hits give low values 1 | locus YER002W, strain NOP16, hits give low values 0.979 | locus YER015W, strain faa2, hits give low values 0.973 | locus YER016W, strain bim1, hits give low values 0.984 | locus YER110C, hits give low values 1 | locus YER111C, strain swi4, hits give low values 0.968 | locus YER155C, strain BEM2 (second series), hits give low values 0.979 | locus YER155C, strain BEM2, hits give low values 1.01 | locus YER167W, strain BCK2, hits give low values 1.01 | locus YFR010W, strain ubp6, hits give low values 0.984 | locus YGL078C, strain dbp3, hits give low values 0.99 | locus YGL086W, strain mad1, hits give low values 1.01 | locus YGL167C, strain pmr1, hits give low values 0.957 | locus YGL173C, strain kem1, hits give low values 0.993 | locus YGL227W, strain vid30, hits give low values 0.987 | locus YGL240W, strain doc1, hits give low values 0.982 | locus YGL248W, strain PDE1, hits give low values 1.01 | locus YGL253W, strain hxk2, hits give low values 0.98 | locus YGR078C, strain PAC10, hits give low values 1.02 | locus YGR135W, strain pre9, hits give low values 1 | locus YGR229C, strain SMI1, hits give low values 0.995 | locus YGR252W, strain gcn5, hits give low values 1 | locus YHR013C, strain ard1, hits give low values 0.985 | locus YHR027C, strain rpn1, hits give low values 0.997 | locus YHR030C, strain SLT2, hits give low values 1.01 and 0.971 | locus YHR079C, strain IRE1 (second series), hits give low values 1.01 | locus YHR079C, strain IRE1, hits give low values 0.965 | locus YHR094C, strain hxt1, hits give low values 1.01 | locus YHR129C, strain ARP1, hits give low values 1.01 | locus YHR142W, strain chs7, hits give low values 0.986 | locus YHR200W, strain rpn10, hits give low values 1 | locus YIL066C, strain RNR3, hits give low values 1.01 | locus YIL073C, strain SPO22, hits give low values 1.02 | locus YIL125W, strain kgd1, hits give low values 0.992 | locus YIR030C, strain dcg1, hits give low values 0.997 | locus YJL092W, strain hpr5, hits give low values 0.982 | locus YJL095W, strain BCK1 (second series), hits give low values 0.987 | locus YJL095W, strain BCK1, hits give low values 1.05 and 0.971 | locus YJL115W, strain asf1, hits give low values 0.98 | locus YJL129C, strain trk1, hits give low values 0.934 | locus YJL134W, strain LCB3, hits give low values 1.01 | locus YJL154C, strain vps35, hits give low values 0.981 | locus YJL164C, strain tpk1, hits give low values 1.01 | locus YJL166W, strain qcr8, hits give low values 0.984 | locus YJL168C, strain set2, hits give low values 1 | locus YJL187C, strain SWE1 (second series), hits give low values 1.03 | locus YJR043C, strain POL32, hits give low values 1.01 | locus YJR066W, strain TOR1, hits give low values 0.916 | locus YJR075W, strain HOC1, hits give low values 1.02

Source: PubChem BioAssay AID1159580 (chemical genetic matrix, 2015)
